From PubChem BioAssay AID1851 (National Center for Advancing Translational Sciences (NCATS), 2009)
Among all 16,000 compounds or so, about 2,600 (16%) were called active. Inconclusive results (about 20%) are left out. Not all results are given here. A number with no mark means an inactive call. The call rests on the fitted dose curve; in most records, active means well fitted curve in the direction sought with a large enough effect; inconclusive means small, poorly fitted or top-dose-only effect, or effect the other way; inactive means no such curve, though single readings can be large or run the other way.
On the % scale 0 is the no-effect control and ±100 the full control effect.

Each compound was assayed against Cytochrome P450 2D6 (Homo sapiens) (UniProt P10635) (assay: Cytochrome panel assay with activity outcomes). Conditions: recombinant CYP, pro-luciferin dealkylation, luminescence, p450-cyp2d6; series mostly up to 57.1 µM.
Chain of Cytochrome P450 2D6 (Homo sapiens) (P10635 whole entry, looked up): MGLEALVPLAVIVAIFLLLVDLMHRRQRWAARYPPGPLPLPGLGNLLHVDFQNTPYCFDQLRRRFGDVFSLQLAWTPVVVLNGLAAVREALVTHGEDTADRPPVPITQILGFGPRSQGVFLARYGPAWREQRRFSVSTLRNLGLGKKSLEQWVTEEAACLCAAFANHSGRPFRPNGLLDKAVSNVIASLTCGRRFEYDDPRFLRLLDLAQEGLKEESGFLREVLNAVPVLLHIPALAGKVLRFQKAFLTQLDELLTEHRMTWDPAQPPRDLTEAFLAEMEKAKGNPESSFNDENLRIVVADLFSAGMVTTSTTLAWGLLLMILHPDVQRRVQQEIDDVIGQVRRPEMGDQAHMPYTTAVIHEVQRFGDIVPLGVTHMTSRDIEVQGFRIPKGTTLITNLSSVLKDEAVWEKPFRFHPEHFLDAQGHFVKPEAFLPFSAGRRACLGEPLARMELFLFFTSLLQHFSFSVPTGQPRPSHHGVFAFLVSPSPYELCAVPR
`CCOc1c2ccc(C(=O)NCc3ccco3)cc2nn1CC` was tested, and the AC50 was “inactive”. For `Cc1ccc(C(=O)N/N=C/c2cc(C)n(-c3ccc(Br)cc3)c2C)cc1[N+](=O)[O-]`, the AC50 was “inactive”. With `OC[C@@H]1O[C@@H](n2cnc3c(NC4CCCC4)ncnc32)[C@@H](O)[C@H]1O` the AC50 was “inactive”. For `CN(C)CCCNc1ncnc2nc[nH]c12`, the activity, negative = inhibition was 1.66% [at 11.4 µM]. In the case of `O=c1c(-c2ccccc2)nc2cnc(N3CCOCC3)nc2n1-c1ccccc1`, the AC50 is reported as “inactive”. In the case of `Cc1ccc(-n2c(C)nnc2SCC(=O)N2CCc3ccccc3C2)cc1C`, the AC50 is reported as “inactive”. With `CC[N+](CC)(CC)CC(=O)Nc1c(C)cccc1C` the AC50 was “inactive”. `O=C(NCCc1ccc(Cl)cc1)Nc1cccc(Cl)c1` was tested, and the AC50 was 0.891 µM (active). In the case of `CCOc1ccc(-c2nnc3ccc(SC)nn23)cc1`, the AC50 is reported as “inactive”. With `O=C(O)c1sc2cc(C(F)(F)F)cnc2c1-c1ccccc1` the AC50 was “inactive”. With `Clc1ccc(SCc2cc(-c3ccccc3)no2)cc1` the AC50 was “inactive”. With `O=C(COc1ccc([N+](=O)[O-])cc1)NN=C1CCCC1` the AC50 was “inactive”. For `N=c1ccn2c(n1)O[C@H]1[C@@H](OP(=O)(O)O)[C@H](CO)O[C@H]12`, the activity, negative = inhibition was 10.3% [at 11.4 µM]. In the case of `COc1cc(CNC2CCCC2)cc(Cl)c1OCc1ccccc1Cl`, the AC50 is reported as 0.891 µM (active). `O=C(CC1CCCCC1)N1CCC(c2nc(-c3ccc(S(=O)(=O)N4CCCC4)cc3)no2)CC1` was tested, and the AC50 was “inactive”. In the case of `CN1CCN(c2ncc3ncc(=O)n(Cc4ccc(F)cc4)c3n2)CC1`, the AC50 is reported as “inactive”. With `Cc1noc(C)c1-c1cncnc1NCCN1CCOCC1` the AC50 was “inactive”. For `Cc1nc2cnc(N(C)C)nc2n(C)c1=O`, the AC50 was “inactive”. For `COc1ccccc1N/C(=N/S(=O)(=O)c1ccc(C)cc1)c1ccc(Cl)cc1`, the AC50 was “inactive”. With `CCCOc1ccc(C(=O)NC(=S)Nc2nc3ccc(C)cc3s2)cc1` the AC50 was “inactive”. For `O=C(O)C=Cc1ccc(Cn2ccnc2)cc1`, the AC50 was 0.0794 µM (active). Work on `O=C1c2ccccc2C(=O)N1C[C@]1(C(=O)O)NCCS1(=O)=O` yielded an activity, negative = inhibition of 7.33% [at 11.4 µM]. In the case of `C=CC[N+]1(CC#CCOC(c2ccccc2)c2ccccc2)CCOCC1`, the AC50 is reported as 7.08 µM (active). In the case of `C[N@@+]1(Cc2ccc(Cl)c(Cl)c2)CCC[C@@H]1c1ccc[n+](Cc2ccc(Cl)c(Cl)c2)c1`, the AC50 is reported as 3.16 µM (active). For `Cc1cc(NC(=O)Nc2ccc(F)cc2)no1`, the AC50 was “inactive”. For `c1ccc(-c2nnc(SCCC3OCCCO3)o2)cc1`, the AC50 was “inactive”. In the case of `C=CCn1c(Cc2ccc(OC)cc2)nnc1SCC(=O)c1cccc([N+](=O)[O-])c1`, the AC50 is reported as “inactive”. For `COCCn1c(=O)c(-c2ccc(Cl)cc2)nc2cnc(N3CCOCC3)nc21`, the AC50 was “inactive”. `COc1ccc(OC)c2c(=S)c3ccccc3[nH]c12` was tested, and the AC50 was “inactive”. With `Cc1noc(C)c1C(=O)N1CCC2(CCCN(C(=O)NC(C)C)C2)CC1` the AC50 was “inactive”. For `CCOC(=O)c1cnc2ccc(C)cc2c1Sc1ccccc1C(=O)OC`, the AC50 was “inactive”. Compound `CCCNC(=O)OC[C@@H]1O[C@H](CCO/N=C\c2ccc(C(=O)N3[C@H](c4ccc(C)cc4)[C@@H](C)CC[C@H]3C(=O)OC)cc2)C=C[C@@H]1Oc1ccc(OC)cc1` has an activity, negative = inhibition of 9.53% [at 11.4 µM]. `CN1CCN(c2ncc3nc(-c4cccc(C#N)c4)c(=O)n(CCC#N)c3n2)CC1` was tested, and the AC50 was “inactive”. In the case of `CN(C)c1ncc2ncc(=O)n(CCC#N)c2n1`, the AC50 is reported as “inactive”. With `Cc1nnc(NC(=O)CCC(=O)NCc2cccs2)s1` the AC50 was “inactive”. With `O=C(CNC(=O)c1ccccn1)N/N=C/c1ccccc1` the AC50 was “inactive”. `NC1=NC2(CCCCCC2)n2c(nc3ccccc32)N1` was tested, and the AC50 was 12.6 µM (active). For `CCCN(CC1CC1)c1nc(C)nc(Nc2c(Cl)cc(Cl)cc2Cl)c1Cl`, the AC50 was 1.58 µM (active). In the case of `CC(=O)[C@@]1(O)CC[C@H]2[C@H]3C[C@@H](C)C4=CC(=O)C=C[C@]4(C)[C@@]3(F)[C@@H](O)C[C@]21C`, the AC50 is reported as “inactive”. For `CCOC(=O)NNC1CC(=O)N(c2ccc(OC)cc2)C1=O` (configuration not stated), the AC50 was “inactive”. With `C[C@@H](C(=O)NCc1cccc2ccccc12)[C@H]1C[C@]1(C)[C@H](NC(=O)OCc1ccccc1)c1ccccc1` the AC50 was “inactive”. With `CN(C)c1ccc(N=C/C=C2\N(C)c3ccccc3C2(C)C)cc1` the AC50 was 2.24 µM (active). `COc1ccc(C[N+](C)(C)N)cc1OC` showed an activity, negative = inhibition of 0.726% [at 11.4 µM]. With `COc1ccccc1CC(=O)O/N=C(\N)Cc1cccc2ccccc12` the AC50 was “inactive”. With `CCCNS(=O)(=O)c1ccc(OCC(=O)OC)cc1` the AC50 was “inactive”. In the case of `Cc1noc(C)c1C(=O)N1CCC[C@@]2(CCN(Cc3nccs3)C2)C1`, the AC50 is reported as “inactive”. `C=CCc1cc(C=O)cc(OC)c1OCc1ccc(Cl)cc1` was tested, and the AC50 was “inactive”. In the case of `CCNc1nc(NCC)nc(N(C)N)n1`, the AC50 is reported as “inactive”. `O=c1[nH]c2cc(Cl)ccc2c(O)c1-c1cccc(Oc2ccccc2)c1` was tested, and the AC50 was 6.31 µM (active). In the case of `O=C(N/N=C1/C[C@@H](O)[C@@H](O)[C@@H]2[C@@H]3C(=O)N(Cc4ccccc4)C(=O)[C@H]3CC[C@@H]12)OCc1ccccc1`, the activity, negative = inhibition is reported as 9.46% [at 11.4 µM]. With `CC1CCN(C(=O)Nc2ccc3nsnc3c2)CC1` the AC50 was “inactive”. `COc1ccccc1N1CCN(c2nc3c(C)cccn3c(=O)c2C=O)CC1` was tested, and the AC50 was “inactive”. `COc1cccc(-c2cc(N(C)Cc3ccco3)ncn2)c1` was tested, and the AC50 was 15.8 µM (active). In the case of `N=c1sccn1CC(=O)Nc1cccc(Oc2ccccc2)c1`, the AC50 is reported as 1 µM (active). For `CSc1nc2n(n1)C(c1cccc(F)c1)C(C(=O)Nc1ccc(C)cc1C)=C(C)N2` (configuration not stated), the AC50 was “inactive”. `C=C1C(=O)O[C@@H]2[C@@H]1CC/C(C)=C\CC[C@@]1(C)O[C@H]21` was tested, and the AC50 was “inactive”. For `CCOc1cc(NC(=S)Nc2ccccc2)c(OCC)cc1NC(=O)c1ccc(OC)cc1`, the AC50 was “inactive”. Compound `Nc1ccc(N=Nc2c(S(=O)(=O)O)cc3ccccc3c2S(=O)(=O)O)cc1` has an activity, negative = inhibition of 8.88% [at 11.4 µM]. For `CN1CCN(c2ncc3ncc(=O)n(C[C@H]4CCCO4)c3n2)CC1`, the AC50 was “inactive”. With `CCc1ccc2c(c1)cc(CN(C(=S)Nc1cccc(C)c1)C1CC1)c1nnnn12` the AC50 was “inactive”. For `COc1ccccc1CNC(=O)C/C(C)=N/NC(=O)Cc1ccccc1`, the AC50 was “inactive”. In the case of `O=c1c(CCc2ccccc2)nc2cnc(Oc3ccccc3)nc2n1C1CC1`, the AC50 is reported as “inactive”. With `c1nc(N2CCNCC2)c2cc(-c3ccc4c(c3)OCO4)ccc2n1` the AC50 was 2.51 µM (active). `CCOc1cccc(OCCCNCCCOC)c1` was tested, and the AC50 was 11.2 µM (active). With `Cc1nc2cnc(Oc3cccc(Cl)c3)nc2n(CCc2ccccc2)c1=O` the AC50 was “inactive”. `Nc1nc(Br)c2ccccc2c1-c1ccc(F)cc1` was tested, and the AC50 was “inactive”. Work on `Nc1ccccc1N=Nc1c(S(=O)(=O)O)cc2cc(S(=O)(=O)O)cc(O)c2c1O` yielded an activity, negative = inhibition of -13.1% [at 11.4 µM].
